High-throughput results from PubChem.
Pf growth 96h – P. falciparum growth inhibition at 96 hours | P. falciparum luciferase reporter growth, 96 h | Potency, µM (doses to about 28.7 µM), actives largely listed as inhibitors | 6.9% of 320,000 active | AID 504834
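Two-generation exposure (96 h) targets delayed-death phenotype. Reporter parasites carrying integrated firefly luciferase, in red cells at 2% hematocrit and 0.05% parasitemia final, kept at 37 C, 5% CO2; luminescence loss indicates inhibition.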
AMA1 RON2 block – disrupts binding of P. falciparum AMA1 to RON2 | 0.2% of 360,000 active | Potency, µM (top dose mostly 58.2 µM), usual class: inhibitors | AlphaScreen AMA1-biotinylated RON2 peptide binding | AID 720542; also: nearly all actives have a fitted effect of over 45% in size
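AMA1 (3D7) with his tag at 25 nM final met compounds first, then biotinylated RON2 peptide at 25 nM; detection used donor plus acceptor beads, 10 µg/mL apiece, read by AlphaScreen after 30 min at room temperature.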
SARS PLpro yeast – inhibitors of SARS-CoV papain-like protease in yeast | S. cerevisiae expressing SARS-CoV PLpro, growth rescue | Potency, µM (series often up to 32.9 µM), actives largely listed as activators | 0.19% of 330,000 active; calls by dose curve; also: nearly all actives have a fitted effect of over 55% in size
Shiga inhibitor – blocks Shiga toxin action in Vero cells; 9.2% of 290,000 active; inhibition, % at 38.7 µM; Vero cells, Shiga toxin protein synthesis inhibition reporter; in the data active = inhibition mostly above about 28%, no sharp cut-off; inactive = mostly below about 43%
CHX counter – counter-screen hit for Shiga toxin inhibitors, cycloheximide; cell reporter, cycloheximide protein synthesis inhibition counterscreen; AID 2314; 12% of 300,000 active; max response, %; in the data active = max response mostly above about 13%, no sharp cut-off; inactive = mostly below about 14%; also: read at 38.3 µM for the half of the compounds with a filed dose
Pf growth 48h – P. falciparum growth inhibition at 48 hours (one generation). 5.9% of 310,000 active. AID 504832. P. falciparum luciferase growth in erythrocytes, 48 h. Potency, µM (series often up to 28.7 µM), usual class: inhibitors
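Read-out is firefly luciferase luminescence from an integrated reporter in P. falciparum, so falling signal marks reduced parasite growth. Infected erythrocytes were at 2% hematocrit and 0.1% parasitemia (final) in Albumax-supplemented RPMI 1640.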
Numbers stand for hits; i = inactive; ? = inconclusive; nt = not tested or not shown. The list is not random: actives were taken first. Their share in the collection is about 19%. Unless noted, calls follow the shape of the dose curve; as a rule, active = well fitted curve in the direction sought with a large enough effect; inconclusive = small, poorly fitted or top-dose-only effect, or another doubt; inactive = no such curve, though single readings can be large; an effect the other way counts as inactive or inconclusive.

SMILES	Pf growth 96h	AMA1 RON2 block	SARS PLpro yeast	Shiga inhibitor	CHX counter	Pf growth 48h
O=C(NCc1ccco1)c1ccc(Cn2c(=O)c3ccccc3n(Cc3cccc(F)c3)c2=O)cc1	nt	i	i	i	i	nt
Cc1ccc2nc(NC(=O)CN(C)S(=O)(=O)c3cccc4nsnc34)sc2c1	?	i	i	i	i	i
c1ccc(-c2ccccc2OCCCCN2CCCCCC2)cc1	i	i	i	i	i	?
COc1ccccc1/C=N/NC(=Nc1ccc(C)cc1)c1nc2ccccc2s1	i	nt	i	184	53	i
O=C(CSc1nc2ccccc2c(=O)n1-c1ccccc1Cl)NC1CCS(=O)(=O)C1 (stereo not drawn)	10.4µM	i	i	nt	nt	?
CC1=C(C(=O)N(C)C)CC(CC(=O)NCCN2CCOCC2)C(=O)N1Cc1ccc(C(C)(C)C)cc1 (stereo not drawn)	nt	i	nt	nt	nt	nt
O=C(OCc1nnc(-c2ccccc2)o1)c1cccnc1Cl	i	i	i	i	19.0	i
CCC(C)(C)NC(=O)CN(C(=O)CCC(=O)Nc1nccs1)c1ccc2c(c1)OCCO2	i	i	i	57	51	?
O=C(C[n+]1cc(Br)cc2ccccc21)c1ccc(Cl)cc1	13.1µM	i	i	i	i	?
COc1ccc(Br)cc1-c1noc(-c2ccncc2)n1	i	i	i	i	i	i
CC(C)N=C(NC#N)SCc1ccc(Br)cc1	13µM	i	i	i	i	?
NC(=O)C1CCN(C(=O)CSc2nc3ccccc3o2)CC1	i	i	i	i	i	i
O=C(CCSc1ccccc1)N1CCN(C(=O)c2ccco2)CC1	nt	i	i	99.3	35.2	i
O=C(NC1CC1)c1ccc(COc2ccc(F)cc2)o1	?	i	i	i	i	?
COC(=O)c1cc(NC(=O)N2c3ccccc3Sc3ccccc32)cc(C(=O)OC)c1	?	i	i	i	i	?
COc1ccc(-n2c(SC)nc3sc4c(c3c2=O)CCN(C)C4)cc1	7.4µM	i	i	i	i	3.7µM
O=C(NCc1cccc(F)c1)C1CCC(=O)N(CCc2cccc(F)c2)C1 (stereo not drawn)	i	i	i	i	19.9	i
CC(C)CC[n+]1ccccc1/C=C/c1ccc(N(C)C)cc1	i	i	i	i	i	0.928µM
Brc1csc(/C=N/Nc2nc3ccccc3s2)c1	i	i	i	91.9	37.7	i
CCC(C)(C)n1nnnc1C(c1cc2cc(C)cc(C)c2[nH]c1=O)N1CCN(Cc2ccc3c(c2)OCO3)CC1 (stereo not drawn)	0.522µM	i	i	i	i	nt
COc1ccc(C(=O)NCc2cccnc2)cc1OC	i	i	i	i	i	i
CC(=O)c1c(C)[nH]c(C(=O)CSc2nnc(-c3ccc(Cl)cc3)n2CC2CCCO2)c1C (stereo not drawn)	5.9µM	i	i	i	i	nt
CCOC(=O)CNC(=O)c1ccc2c(c1)OCCO2	?	i	i	59	46	i
COc1ccccc1N=Cc1nc(-c2ccccc2)oc1OC(C)=O	i	i	i	i	i	i
Cc1ccc(C)c(NC(=S)Nc2cccc3cnccc23)c1	9.3µM	i	i	i	i	?
SMILES	Pf growth 96h	AMA1 RON2 block	SARS PLpro yeast	Shiga inhibitor	CHX counter	Pf growth 48h
COc1ccc(OC)c(CNc2ccc([N+](=O)[O-])cc2C)c1	i	13µM	i	i	i	?
Cc1ccc(C2=CSC3=NNC4(CCCCC4)NN23)cc1	i	i	i	88	53	i
Cn1cc(C(=O)C(=O)NC2CCCCC2)c2ccccc21	?	i	i	55	33	i
CN1CCC(OC(=O)c2ccc(Cl)cc2Cl)CC1	7.4µM	i	i	i	i	i
Cc1[nH]n(-c2ccccc2)c(=O)c1/C=N/NC(=O)c1cccc(F)c1	i	i	i	66	43	10µM
O=C(CN1C(=O)NC2(CCCCCC2)C1=O)N1CCN(S(=O)(=O)c2ccc(Cl)cc2)CC1	i	i	i	i	i	?
Cc1cc(C)cc(C(=O)OCC(=O)N2CCCCCC2)c1	i	i	i	nt	nt	i
N#C/C(=C\c1ccc(F)c(Br)c1)C(=O)NC1CC1	?	i	i	42.1	29.9	i
O=C(N/N=C/c1ccc(Br)s1)c1ccccn1	i	i	i	84.1	47.5	i
O=S(=O)(c1ccc2nc(Cl)c(Cl)nc2c1)N1CCN(S(=O)(=O)c2c(F)cccc2F)CC1	nt	nt	nt	i	i	nt
COc1ccc(C)cc1NS(=O)(=O)c1ccc2c(c1)n(C)c(=O)n2C	5.9µM	i	i	i	i	i
COc1ccc(C(=O)CNc2ccc(C)cc2C)cc1	i	?	i	i	25	i
CC(C)N1CC2(CC(c3ccccc3C(F)(F)F)=NO2)CN1C(=O)c1ccc(C(C)(C)C)cc1 (stereo not drawn)	nt	i	nt	nt	nt	nt
CC(C)Cn1nc(NC(=O)c2ccco2)c2cc3ccccc3nc21	?	i	i	i	i	i
CN(c1ccccc1)S(=O)(=O)c1ccc(NC(=O)c2ccc(-c3ccccc3)cc2)cc1	?	i	i	i	i	?
Clc1ccc2oc(-c3ccccn3)nc2c1	?	i	i	118	44	i
CC(C)c1ccc(/C=N/Nc2ccc(C(=O)O)cc2)cc1	i	i	i	i	i	i
Nc1c(C(=O)N2CCCCCC2)oc2ccccc12	i	i	i	i	21.1	i
CCN(CC(=O)Nc1sc2c(c1C#N)CCC(C)C2)CC(=O)NC1CCS(=O)(=O)C1 (stereo not drawn)	12µM	i	i	42	19	i
COc1ccc(C(=O)Cn2nnc(-c3ccccc3F)n2)cc1	i	i	i	i	12	i
O=C(Cn1c2ccccc2c(=O)c2ccccc21)Nc1cccc(F)c1	?	i	i	i	i	15µM
COc1ccc(S(=O)(=O)N2CCCCC2)cc1NC(=O)c1ccc(Cl)nc1	?	i	i	nt	nt	15µM
Cc1nc(NC(C)C)c2cnn(CCc3ccccc3)c2n1	i	i	i	i	19.1	nt
COc1ccc(Cl)cc1NC(=O)c1nnn(CC(=O)Nc2ccc3c(c2)OCO3)c1N	14.7µM	i	i	i	i	i
O=C(COC(=O)c1ccc(C(F)(F)F)cc1)Nc1cccc(S(=O)(=O)N2CCCCC2)c1	?	i	i	nt	nt	i
SMILES	Pf growth 96h	AMA1 RON2 block	SARS PLpro yeast	Shiga inhibitor	CHX counter	Pf growth 48h
CC1(C)O[C@@H]2[C@H](O1)[C@@H](CO)O[C@H]2n1ccc(=O)[nH]c1=O	i	i	i	nt	nt	i
COc1cc(/C=C/C(=O)N2CCN(C)CC2)cc(S(=O)(=O)N2CCc3ccccc32)c1OC	?	i	i	i	i	i
CN(C)CCC#CC(O)(c1ccccc1)c1ccccc1	?	i	i	i	i	11.7µM
Cc1cc(C(=O)CN2C(=O)c3ccccc3C2=O)c(C)n1C1CC1	i	i	i	i	23	i
COc1ccccc1NC(=O)NCCN1C(=O)C2C3C=CC(C3)C2C1=O (stereo not drawn)	i	i	i	i	i	nt
O=C(CSc1ncn[nH]1)N1CCCCC1	i	i	i	i	i	i
CCCCCCCCN1C(=O)[C@H](CC(=O)N2CCSCC2)C[C@@]2(C(=O)OC)CCCCC=C12	nt	i	nt	nt	nt	nt
CC(=O)Nc1ccc(OS(=O)(=O)c2ccc(Cl)cc2)cc1	i	i	i	40	i	?
Cn1nccc1C(=O)Nc1cc(Cl)ccc1Cl	nt	i	nt	nt	nt	nt
COc1ccc(C(C)NC(=O)c2ccc(Br)cc2)cc1OC (stereo not drawn)	i	i	i	i	i	i
